Compound activity (PubChem BioAssay)
aSyn UTR act = Activators via SNCA 5'UTR binding, MLPCN; alpha-synuclein 5'UTR reporter, activators screen; 7.1% of 300,000 active; activity score, % (tested at 7.5 µM), hits read low; in the data active = activity score below about -60%
* marks the source's active call; other numbers are inactive results. Only a sample is shown.

`OCc1nc2ccccc2n1CCCOc1ccc(Br)cc1` gave aSyn UTR act -104*.
Cc1cccc(C(=O)Nc2nnc(SCC(=O)NC3CC3)s2)c1 was read as aSyn UTR act -66*.
`O=C(Nc1ccc(NC(=O)C2CC2)nc1)c1ccco1` gave aSyn UTR act -121*.
`Cc1nc2oc(C(=O)c3ccccc3)c(N)c2c2c1COC(C)(C)C2` gave aSyn UTR act -83*.
CCC(=O)N(c1ccc(C(=O)O)cc1)c1nc(-c2ccc(OC)cc2)c(C)s1 was read as aSyn UTR act -185*.
Screening c1ccc(SCc2nc3ccccc3[nH]2)cc1 returned aSyn UTR act -133*.
Screening Cc1ccc(NCCC(=O)c2cccs2)cc1C returned aSyn UTR act -187*.
`Cc1cccc(-c2noc(-c3cc4ccccc4oc3=O)n2)c1` gave aSyn UTR act -158*.
Cc1cccnc1N(C(=O)Nc1cccc(Cl)c1)C1=NCC(C)(C)S1 was read as aSyn UTR act -66*.
CCOc1ccccc1CNC(=O)c1cc2oc3ccccc3c2n1C was read as aSyn UTR act 51.
Screening S=C(N=Nc1ccccc1)NNc1ccccc1 returned aSyn UTR act -132*.
O=C(Nc1ccccc1O)c1ccc(Cl)cc1 was read as aSyn UTR act -255*.
CCCCOC(=O)Nc1ccc(N(C)C)cc1 was read as aSyn UTR act -162*.
CN(C)C(CNC(=O)c1cc2ccccc2oc1=O)c1ccccc1 (centres undefined) was read as aSyn UTR act -162*.
Screening O=C(/C=C/c1ccc(O)c(O)c1)OCCc1ccccc1 returned aSyn UTR act -131*.
`CC1CCN(c2nc3ccc(C(=O)N4CCN(Cc5ccccc5)CC4)cc3s2)CC1` gave aSyn UTR act -137*.
O=C(NCc1ccccc1)c1cccc(COc2ccccc2Cl)c1 was read as aSyn UTR act -87*.
`CCCc1cc(=O)oc2cc(OCC(=O)Nc3ccccn3)ccc12` gave aSyn UTR act -92*.
Cn1c(-c2ccc(-c3ccccc3)cc2)c[nH]c1=S was read as aSyn UTR act -173*.
COc1ccc(/C=N/Nc2cc(C)nc3c(C)cccc23)cc1 was read as aSyn UTR act -81*.
Screening Cc1ccc2c(CC(=O)Nc3sccc3C(N)=O)coc2c1 returned aSyn UTR act -183*.
Screening Cc1nnsc1C(=O)NNc1ccc(C(C)C)cc1 returned aSyn UTR act -99*.
For CC(C)CCOCC(=O)Nc1cccc(C(=O)O)c1 the results were aSyn UTR act -73*.
`C=CCn1c(SCC(N)=O)nc2scc(-c3ccc(C)o3)c2c1=O` gave aSyn UTR act -84*.
`C(=C\c1ccco1)/C1=NN(c2ccccc2)C(c2ccco2)C1` (centres undefined) gave aSyn UTR act -210*.
`COc1ccc(-n2nc3c(c2NC(=O)COc2ccccc2)CS(=O)(=O)C3)cc1` gave aSyn UTR act -76*.
For COc1ccc(N/N=C(/N=Nc2nc(C)cc(=O)[nH]2)c2ccccc2)cc1 the results were aSyn UTR act 85.
For Cn1cccc1/C=N/NC(=O)c1ccccn1 the results were aSyn UTR act -71*.
`CCSc1nnc(Nc2ccccc2)s1` gave aSyn UTR act -99*.
`O=C(N/N=C/c1ccccc1C(F)(F)F)c1ccc(O)cc1` gave aSyn UTR act -135*.
For O=c1c2c(nc3c(-c4cccc(Br)c4)c[nH]n13)CCCC2 the results were aSyn UTR act 69.
`CSc1cccc(NC(=O)Nc2ccccc2)c1` gave aSyn UTR act -111*.
`CN1CCN(/N=C/c2ccc(Cl)c(Cl)c2)CC1` gave aSyn UTR act -145*.
Screening Cc1nc(NC(=O)c2ccccc2)sc1C returned aSyn UTR act -86*.
Screening COc1ccc(Nc2nc(-c3cccs3)cs2)cc1 returned aSyn UTR act -205*.
Cn1cc(C(=O)C(=O)NC2CCCCC2)c2ccccc21 was read as aSyn UTR act -68*.
For Cc1csc(NC(=O)CSc2ccccc2F)n1 the results were aSyn UTR act -88*.
For COc1ccc2nc(SCC(=O)Nc3ccc4c(c3)OCCO4)[nH]c2c1 the results were aSyn UTR act -63*.
For COc1cc2c(cc1OC)-c1c(OC)c(OC)cc3ccnc(c13)C2=O the results were aSyn UTR act 110.
`Cc1cccc(OCc2nc(-c3nonc3N)no2)c1C` gave aSyn UTR act -144*.
Cc1ccc(NC(=O)C(=O)Nc2ccc(C)cn2)nc1 was read as aSyn UTR act -66*.
For COc1ccc(-c2cc(C(=O)N3CCN(c4ccccc4)CC3)no2)cc1 the results were aSyn UTR act -156*.
For C/C(=N\Nc1ncc(Cl)cc1Cl)c1ccc(OC(F)F)cc1 the results were aSyn UTR act -62*.
COc1ccc(C2Nc3ccccc3C(=O)N2c2ccc(C)cc2)cc1COc1ccccn1 (centres undefined) was read as aSyn UTR act -97*.
Screening COc1ccc(-c2nc3cc(C)ccn3c2NCc2ccc3c(c2)OCO3)cc1 returned aSyn UTR act -112*.
`O=C(Nc1ccc(-c2nc3ccccc3[nH]2)cc1)C1CCCO1` (centres undefined) gave aSyn UTR act 77.
O=C(/C=C/c1ccco1)NC(=S)Nc1ccc(N2CCCC2)cc1 was read as aSyn UTR act -70*.
COc1ccc(C(=O)Nc2ccc(Oc3nc(C)nc4sc(-c5ccccc5)cc34)cc2)cc1OC was read as aSyn UTR act -120*.
`Cc1c(C(=O)N/N=C/c2ccc(N(C)C)cc2)[nH]c2ccc(Cl)cc12` gave aSyn UTR act 73.
N=c1oc2ccccc2cc1C(=O)Nc1ccc(F)cc1 was read as aSyn UTR act -154*.
`COc1ccc(Br)cc1C(=O)Nc1cc(C)cc(C)c1` gave aSyn UTR act -62*.
`O=C(N/N=C/c1cccc(OCc2ccccc2)c1)c1cccs1` gave aSyn UTR act -72*.
For CCC(C)NC(=O)c1cc(-c2ccccc2O)on1 (centres undefined) the results were aSyn UTR act -83*.
For COc1cccc(C(=O)Nc2ccc(Cl)c(C(F)(F)F)c2)c1 the results were aSyn UTR act -108*.
For Cc1ccc(NC(=S)NC(=O)C2CCCC2)cc1C the results were aSyn UTR act -131*.
Screening Cc1oc2cc3c(C(=O)N4CCCCC4)c(C)oc3cc2c1C(=O)N1CCCCC1 returned aSyn UTR act -162*.
CC(Oc1cccc(Cl)c1)C(=O)Nc1nc(-c2ccccn2)cs1 (centres undefined) was read as aSyn UTR act 64.
`Cc1ccnc(Nc2nc(-c3ccc(O)cc3O)cs2)c1` gave aSyn UTR act -136*.
COc1ccc(-c2cn3cccc(C)c3n2)cc1F was read as aSyn UTR act -149*.
Fc1cccc(NCc2cn3ccccc3n2)c1 was read as aSyn UTR act -97*.
Screening c1ccn2c(c1)nc1c2nc2ccccn21 returned aSyn UTR act -189*.
For CN(c1ccccc1)c1ccc(/C=N/N2CCOCC2)cc1 the results were aSyn UTR act -156*.
CCCc1ccc(-c2ccc(/C=C/C(=O)O)cc2)nc1 was read as aSyn UTR act 115.
For Cc1nc(NC(=O)CCl)sc1C(=O)N(C)C the results were aSyn UTR act -70*.
Screening Oc1c(CN2CCN(c3ccccn3)CC2)cc(Cl)c2cccnc12 returned aSyn UTR act 92.
`N/C(=N\OC(=O)COc1ccccc1)c1ccccn1` gave aSyn UTR act -69*.
Screening Cc1ccc(C(=O)Nc2ccccc2C(N)=O)o1 returned aSyn UTR act -78*.
`O=C(N/N=C/c1ccc([N+](=O)[O-])s1)c1cccc(Br)c1` gave aSyn UTR act 67.
